The values below come from the supplement of paper PMC12340641.

SMILES strings stand for the structures. Structures can show the parent of a compound that is named as a salt. ± gives the standard deviation of the averaged measurements.

The test concerns HEK293FT dCK*-IKZF1. Description: relative growth recovery (pomalidomide 10 uM = 100%, DMSO = 0%); higher = more growth rescue (IKZF1 fusion degradation). The following applies: compound concentration: 5 uM; AraC concentration: 0.3 uM; overnight pretreatment + 4 days AraC. In a few lines:
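HEK293FT cells stably expressing a dCK*-IKZF1 fusion (300/well, 384-well) received 5 μM compound 2 h after seeding. After overnight at 37 °C they received a nucleoside suicide substrate at 0.3 μM plus medium for 4 days. On day 5, Hoechst 33342-stained nuclei were counted by whole-well imaging. Growth recovery was normalised per plate to a reference degrader (100%) and vehicle (0%); values are means of duplicates run on different days.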
Take `COc1cc(NS(C)(=O)=O)ccc1Nc1c2ccccc2nc2ccccc12`: the relative growth recovery is -13.2%.

With `Oc1c(Cl)cc(Cl)c(Cl)c1Cc1c(O)c(Cl)cc(Cl)c1Cl`, the relative growth recovery is 0.025%.

As to `O=C(Nc1cc(C(F)(F)F)ccc1O)Nc1cc(C(F)(F)F)ccc1O`, the relative growth recovery is -1.77%.

As to `OCCN1CCN(CCCN2c3ccccc3Sc3ccc(Cl)cc32)CC1` [Perphenazine], the relative growth recovery turned out to be 2.98 ± 1%.

For `CN1CCC(=C2c3ccccc3Sc3ccccc32)CC1`, the relative growth recovery is -1.33%.

`O=C1CC[C@H](N2Cc3cc(N4CCN(CC5CCN(c6ccc([C@@H]7c8ccc(O)cc8CC[C@@H]7c7ccccc7)cc6)CC5)CC4)ccc3C2=O)C(=O)N1`: the relative growth recovery is 9.37%.

For `O=C(/C=C/c1ccc2ccccc2n1)c1ccncc1`, the relative growth recovery is -15%.

With `CC[N+](C)(CC)CCC[n+]1c(-c2ccccc2)c2cc(N)ccc2c2ccc(N)cc21` [propidium-iodide], the relative growth recovery is -3.16%.

For the molecule `CO[C@H]1/C=C/O[C@@]2(C)Oc3c(C)c(O)c4c(O)c(c(C=NN5CCN(C)CC5)c(O)c4c3C2=O)NC(=O)C(C)=CC=CC(C)[C@@H](O)[C@@H](C)[C@H](O)[C@H](C)[C@@H](OC(C)=O)[C@H]1C` (stereo partly drawn) [Rifampin (Rifampicin)], the relative growth recovery was -2.73%.

Turning to `CO[C@@]12[C@@H]3NC3CN1C1=C(C(=O)C(N)=C(C)C1=O)[C@@H]2COC(N)=O` (stereo partly drawn), the relative growth recovery is -12.9%.

Take `CC[C@]1(O)C[C@H]2CN(CCc3c([nH]c4ccccc34)[C@@](C(=O)OC)(c3cc4c(cc3OC)N(C)[C@H]3[C@@](O)(C(=O)OC)[C@H](OC(C)=O)[C@]5(CC)C=CCN6CC[C@]43[C@@H]65)C2)C1` [Vinblastine Sulfate]: the relative growth recovery was -11.7%.

Regarding `CSc1nc2cc(Cl)c(Oc3cccc(Cl)c3Cl)cc2[nH]1`, the relative growth recovery was 0.015%.

For `COc1ccc(NS(=O)(=O)c2ccc(N=Nc3ccc(O)c(C(=O)O)c3)cc2)nn1` [salazodine], the relative growth recovery was -2.83%.

`O=C(O)c1cc(N=Nc2ccc(O)c(C(=O)O)c2)ccc1O` [Olsalazine Na]: the relative growth recovery is -1.08%.

Regarding `Nc1ccc2cc3ccc(N)cc3nc2c1`, the relative growth recovery is -15%.

Regarding `O=C(Nc1ccc(S(=O)(=O)Nc2nccs2)cc1)C(c1ccccc1)c1ccccc1`, the relative growth recovery was -3.39%.

Take `NC1CC(O[C@H]2C[C@@]([C@@](C)=O)(O)CC3=C2C(O)=C5C(C(C4=CC=CC(OC)=C4C5=O)=O)=C3O)OC(C)C1O` (stereo partly drawn) [daunorubicin]: the relative growth recovery is -14.9%.

With `COc1ccc(-c2nc3cc(C4=NNC(=O)CC4C)ccc3[nH]2)cc1` (stereo not drawn) [Pimobendan (Vetmedin)], the relative growth recovery is -0.495%.

On to `Clc1ccc(COC(Cn2ccnc2)c2ccc(Cl)cc2Cl)c(Cl)c1` (stereo not drawn) [Miconazole], for which the relative growth recovery is 3.22%.

For the molecule `C=CC[C@@H]1/C=C(\C)C[C@H](C)C[C@H](OC)[C@H]2O[C@@](O)(C(=O)C(=O)N3CCCC[C@H]3C(=O)O[C@H](/C(C)=C/[C@@H]3CC[C@@H](O)[C@H](OC)C3)[C@H](C)[C@@H](O)CC1=O)[C@H](C)C[C@@H]2OC` [Tacrolimus], the relative growth recovery was 12.2%.

For the molecule `Cc1cc(C)c(C2=NOC3C4CCC(C4)C23)c(C)c1` (stereo not drawn), the relative growth recovery is -0.34%.

As to `N#CC(c1ccccc1)(c1ccccc1)c1ccccc1Cl`, the relative growth recovery is -0.3%.

For `CN1CCN(Cc2ccc(-c3cnc4[nH]cc(-c5ccc6[nH]ccc6c5)c4c3)cc2)CC1`, the relative growth recovery was -11.6%.

As for `COC(=O)/C=C/c1cc(O)ccc1O` [erbstatin-analog], the relative growth recovery was -11.6%.

As to `Nc1nc2c(ccc3ccccc32)s1`, the relative growth recovery was 0.375%.

Consider `C/C(=C\c1csc(C)n1)[C@@H]1C[C@@H]2O[C@]2(C)CCC[C@H](C)[C@H](O)[C@@H](C)C(=O)C(C)(C)[C@@H](O)CC(=O)N1` [Ixabepilone], for which the relative growth recovery was -10.8%.

As for `COC(=O)C1=C(C)NC(C)=C(C(=O)OC/C=C/c2ccccc2)C1c1cccc([N+](=O)[O-])c1` (stereo not drawn) [Pranidipine], the relative growth recovery is -0.3%.

`OCCCNc1cc(-c2ccnc(Nc3cccc(Cl)c3)n2)ccn1`: the relative growth recovery was -12.8%.

`Nc1ccc2ncnc(NCCc3ccc(Oc4ccccc4)cc3)c2c1`: the relative growth recovery is -2.79%.

`NC(=O)c1cn([C@@H]2O[C@H](CO)[C@@H](O)[C@H]2O)c2ncnc(N)c2c1=O`: the relative growth recovery was -1.56%.

Consider `Oc1c(I)cc(Cl)c2cccnc12`, for which the relative growth recovery is -3.28%.

`Cc1ccc(/C=C2\CNC/C(=C\c3ccc(C)cc3)C2=O)cc1`: the relative growth recovery was -12.6%.

Consider `O=C(Nc1nc(-c2cc(Cl)cs2)c(N2CCN(C3CCCCC3)CC2)s1)c1cnc(N2CCC(C(=O)O)CC2)c(Cl)c1` [Avatrombopag], for which the relative growth recovery was found to be 1.31%.

Turning to `COc1ccccc1NC(=O)OCC1CCN(C(=O)OC(C)(C)C)CC1`, the relative growth recovery came to 0.27%.

On to `Cc1nc(-c2cccnc2)sc1C(=O)Nc1ccccc1-c1cn2c(CN3CCOCC3)csc2n1`, for which the relative growth recovery is -0.27%.

For the molecule `COc1ccc(Cl)cc1C(=O)NCCc1ccc(C(=O)O)cc1` [meglitinide], the relative growth recovery was -1.25%.

As to `O=c1c(O)c(-c2cc(O)c(O)c(O)c2)oc2cc(O)cc(O)c12` [Myricetin (Cannabiscetin)], the relative growth recovery is -0.905%.

For the molecule `Nc1nc(=O)n([C@H]2C[C@H](O)[C@@H](CO)O2)cc1F` [5-Fluoro-2'-deoxycytidine], the relative growth recovery is -8.98%.
